In the library only some 5.5% were active in any assay of this set; here they are far more common.
Giardia kill: Small Molecules that selectively kill Giardia lamblia: qHTS. activity change, % at 7.66 µM, hits read low. AID 540267, 2011. Giardia lamblia trophozoite viability. actives 0.15% (n = 340,000); in the data active = activity change below about -80%; inconclusive = between about -30% and that limit;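 note: parasites exposed to compound for two days anaerobically before the ATP read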
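Trophozoite viability was measured as ATP-dependent luminescence, read 15-30 min after reagent addition. Before that, parasites at 100 cells/well were exposed to compounds for 48 h, anaerobically, at 37 deg C.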
Sfp inh: qHTS Assay for Inhibitors of Bacillus subtilis Sfp phosphopantetheinyl transferase (PPTase) | Biochemical Sfp PPTase activity, qHTS | Potency, µM, inactives show largest response in the series, negative = inhibition, most hits filed as inhibitors | actives 3.5% (n = 310,000) | 4'-phosphopantetheinyl transferase ffp (Bacillus subtilis), Q9F4F7;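 note: the enzyme is Sfp with the accession as filed and its product quenches rhodamine fluorescence; potency is the fitted concentration of half-maximal effect; 0% = enzyme reaction without inhibitor and -100% = no enzyme wells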
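After 15 min at room temperature with compound, 15 nM Sfp received 5 uM rhodamine-CoA plus 12.5 uM BHQ-2-ybbR (50 mM Hepes pH 7.6, 10 mM MgCl2). Rate came from the fluorescence difference over 30 min, ex 525/em 598 nm.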
ELG1 repair inh: qHTS screen for small molecules that inhibit ELG1-dependent DNA repair in human embryonic kidney (HEK293T) cells expressing luciferase-tagged ELG1 | actives 2.3% (n = 330,000) | HEK293T ELG1-luciferase reporter, luminescence, 16 h; DNA damage induced by 5-fluorouridine | Potency, µM (top dose mostly 46.1 µM), for inactives: at the highest dose activity change, negative = inhibition, usual class: inhibitors | AID 504467, 2011; note: potency is the fitted concentration of half-maximal effect; nearly all actives have a fitted effect of over 55% in size
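DMSO vehicle served as the neutral condition. Each well held 2,000 cells given 5-fluorouridine plus compound; after 16 hr at 37 °C/5% CO2, ONE-Glo was added and luciferase measured 30 min later.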
Coupling enz: qHTS Assay for Inhibitors of Fructose-1,6-bisphosphate Aldolase from Giardia Lamblia: Coupling assay counterscreen. AID 2472, 2010. coupling enzyme system counterscreen, AmpLite Red fluorescence. activity change, negative = inhibition, % at 58.2 µM, hits read low. actives 0.67% (n = 290,000); in the data active = activity change below about -30%
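Final compound at 57.5 uM, incubated 10 min at RT with coupling enzyme reagent (glyceraldehyde-3-phosphate), then 20 min with substrate and AmpLite Red detection. Fluorescence read at 525/598 nm; tests interference with the coupling assay, not aldolase inhibition.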
* hit, by the source's call. Unless noted, calls come from the whole dose curve; as a rule, active = well fitted curve in the direction sought with a large enough effect; inconclusive = small, poorly fitted or top-dose-only effect, or another doubt; inactive = no such curve, though single readings can be large; an effect the other way counts as inactive or inconclusive. Unless noted, % is set by controls: 0 for no effect and ±100 for the full control effect.

Results for O=Cc1ccc(-c2cccc([N+](=O)[O-])c2)o1 ?
Giardia kill: -4; Sfp inh: 0%; ELG1 repair inh: 12%; Coupling enz: 1

Results for O=C(Nc1ccccc1C(=O)O)c1cc(S(=O)(=O)N2CCOCC2)c(Br)s1 ?
Giardia kill: 11; Sfp inh: 9%; ELG1 repair inh: 5%; Coupling enz: 7

How did Cc1ccc(S(=O)(=O)N2CCCCC2)cc1NC(=O)c1ccc2c(=O)n3c(nc2c1)CCCCC3 do in these assays?
Sfp inh: 28%; ELG1 repair inh: 12µM*; Coupling enz: 2

How did CCOC(=O)c1c(C)[nH]c(C(=O)OCC(=O)Nc2sc(C(=O)N(C)C)c(C)c2C(=O)OCC)c1C do in these assays?
Giardia kill: 13; ELG1 repair inh: 12µM*

How did CC(=O)Nc1nnc(SCC(=O)c2ccc3c(c2)Cc2ccccc2-3)s1 do in these assays?
Giardia kill: 5; Sfp inh: -7%; ELG1 repair inh: 15%; Coupling enz: 1

Results for Cc1ccc(Oc2ccc(NC(=O)c3ccco3)cc2)cc1 ?
Giardia kill: -11; Sfp inh: inconclusive; ELG1 repair inh: inconclusive; Coupling enz: 0

What do the screens show for `Cc1ccc(C(=O)Nc2ccccc2N2CCCCC2)cc1S(=O)(=O)N1CCOCC1`?
Giardia kill: -7

How did O=C(c1ccco1)N1CCN(C(=O)c2cc(-c3ccccn3)nc3ccc(Cl)cc23)CC1 do in these assays?
Giardia kill: -13; Sfp inh: 16µM*; ELG1 repair inh: 10µM*; Coupling enz: 1

How did Cc1cc(N2CCN(C)CC2)nc(=S)[nH]1 do in these assays?
Giardia kill: -14; Sfp inh: 50µM*; ELG1 repair inh: 2%; Coupling enz: 1

Results for Nc1c(Cl)cc(C2=NCCn3c2c2ccc(C(F)(F)F)cc2[n+]3[O-])cc1Cl ?
Giardia kill: -94*; ELG1 repair inh: 3%

What do the screens show for `C=CCOc1c(Cl)cc(CNc2ccc(N(C)C)cc2)cc1OC`?
Giardia kill: 13; Sfp inh: 3.5µM*; ELG1 repair inh: 11%; Coupling enz: -79*

How did COc1ccc(Cn2nnnc2C(c2cc3ccc(OC)cc3[nH]c2=O)N2CCC(C)CC2)cc1 (stereo not given) do in these assays?
Giardia kill: 8; Sfp inh: 40µM*; ELG1 repair inh: -17%; Coupling enz: -21

Results for CCc1ccc2[nH]c(=O)c(C(c3nnnn3CCOC)N3CCN(c4ccccc4F)CC3)cc2c1 (stereo not given) ?
Giardia kill: 4; Sfp inh: 8.9µM*; ELG1 repair inh: inconclusive; Coupling enz: -25

How did COc1ccc(C(=O)NCC(=O)OCC(=O)NC2CCCCCC2)cc1 do in these assays?
Giardia kill: -2; ELG1 repair inh: 13%

Results for N=c1c(S(=O)(=O)c2ccc(Cl)cc2)cc2c(=O)n3ccccc3nc2n1C1CCCCC1 ?
Giardia kill: 4; Sfp inh: 21%; ELG1 repair inh: inconclusive

What do the screens show for `Brc1ccc(C=Nc2ccc(Nc3ccccc3)cc2)s1`?
Giardia kill: -12; Sfp inh: 56µM*; ELG1 repair inh: inconclusive; Coupling enz: -1

What do the screens show for `C[C@@H]1CN([C@H](C)CO)C(=O)Cc2cc(NC(=O)Nc3ccccc3)ccc2O[C@@H]1CN(C)Cc1ccc2c(c1)OCO2`?
Giardia kill: 19; ELG1 repair inh: 16µM*

What do the screens show for `O=C(CSc1nnc(CNc2ccc(F)cc2)n1CC1CCCO1)N1CCOCC1` (stereo not given)?
Giardia kill: 1; Sfp inh: -2%; ELG1 repair inh: 11%; Coupling enz: 2

What do the screens show for `CCC(=O)Nc1sc(C(=O)Nc2ccccc2F)c(C)c1C(=O)OC`?
Giardia kill: -3; Sfp inh: 6%; ELG1 repair inh: 4%; Coupling enz: 3

How did Cc1nn(C(C)C(=O)NC2C(=O)N3C(C(=O)O)=C(CSc4nnnn4C)CSC23)cc1Cl (stereo not given) do in these assays?
Giardia kill: 15; Sfp inh: 79µM*; ELG1 repair inh: 0%; Coupling enz: 0

Results for O=[N+]([O-])c1cccc(NC(=S)N2CCc3ccccc32)c1 ?
Giardia kill: -3; Sfp inh: -2%; ELG1 repair inh: 13µM*

What do the screens show for `Cc1cc(C)cc(/C=C/C2OCC(O)C2Oc2ccc(C3CCCC3)cc2)c1` (stereo not given)?
Sfp inh: 7%; Coupling enz: 0

How did CC(C)C(=O)N[C@@H]1CCCN1C(=O)/C=C\c1ccccc1 do in these assays?
Sfp inh: 6%; Coupling enz: 0

High-throughput results: PubChem, National Center for Advancing Translational Sciences (NCATS)
